# Measurements reported in PubChem BioAssay (EPA / NIEHS).
# “And” between values parts separate entries of the source, which are not always exact repeats. Equal entries are not always repeated. Results filed as inconclusive are left out. Some compounds were tested as several samples or in several runs, with calls that do not always agree. The source made the active and inactive calls. Rule for the calls, unless noted: active = hit-call score of the fitted dose curve at least 0.9, where 1 is the maximum; inactive = score below 0.9.
# How the values were obtained:
# [1] = molecular target: Oxysterols receptor LXR-alpha (Homo sapiens) (UniProt Q13133); assay: ATG_LXRa_TRANS: Attagene TRANS-FACTORIAL HepG2 Assay for human Liver X Receptor alpha (LXRa) (AID 2282980; active = hit-call score of the fitted dose curve at least 0.9, where 1 is the maximum); settings: HepG2 Attagene TRANS reporter, LXRa transactivation
# Sequence of Oxysterols receptor LXR-alpha (Homo sapiens) (Q13133 whole entry, looked up, the tested form may be a part): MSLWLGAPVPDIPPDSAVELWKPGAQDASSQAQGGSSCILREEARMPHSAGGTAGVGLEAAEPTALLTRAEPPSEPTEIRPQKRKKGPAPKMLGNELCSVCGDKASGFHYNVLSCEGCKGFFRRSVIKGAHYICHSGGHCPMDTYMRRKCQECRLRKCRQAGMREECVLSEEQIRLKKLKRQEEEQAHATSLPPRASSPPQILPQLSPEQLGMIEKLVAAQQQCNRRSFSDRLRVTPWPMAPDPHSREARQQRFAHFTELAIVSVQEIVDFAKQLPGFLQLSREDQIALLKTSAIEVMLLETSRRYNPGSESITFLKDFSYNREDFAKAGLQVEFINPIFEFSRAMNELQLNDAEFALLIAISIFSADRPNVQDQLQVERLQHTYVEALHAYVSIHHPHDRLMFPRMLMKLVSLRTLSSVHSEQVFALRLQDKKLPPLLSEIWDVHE
# Summary of the method: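 Transfect HepG2 with GAL4-UAS multiplex reporter constructs (TRANS format, chimeric receptor-GAL4); treat 24 h; extract RNA, reverse-transcribe, PCR-amplify, FAM-label, HpaI-digest; resolve fragments by capillary electrophoresis. Upward response vs DMSO.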
# [2] = molecular target: Oxysterols receptor LXR-beta (Homo sapiens) (UniProt P55055); assay: ATG_LXRb_TRANS: Attagene TRANS-FACTORIAL HepG2 Assay for human Liver X Receptor beta (LXRb) (AID 2282981; active = hit-call score of the fitted dose curve at least 0.9, where 1 is the maximum); settings: HepG2 Attagene TRANS GAL4-LXRb reporter, mRNA
# Sequence of Oxysterols receptor LXR-beta (Homo sapiens) (P55055 whole entry, looked up, the tested form may be a part): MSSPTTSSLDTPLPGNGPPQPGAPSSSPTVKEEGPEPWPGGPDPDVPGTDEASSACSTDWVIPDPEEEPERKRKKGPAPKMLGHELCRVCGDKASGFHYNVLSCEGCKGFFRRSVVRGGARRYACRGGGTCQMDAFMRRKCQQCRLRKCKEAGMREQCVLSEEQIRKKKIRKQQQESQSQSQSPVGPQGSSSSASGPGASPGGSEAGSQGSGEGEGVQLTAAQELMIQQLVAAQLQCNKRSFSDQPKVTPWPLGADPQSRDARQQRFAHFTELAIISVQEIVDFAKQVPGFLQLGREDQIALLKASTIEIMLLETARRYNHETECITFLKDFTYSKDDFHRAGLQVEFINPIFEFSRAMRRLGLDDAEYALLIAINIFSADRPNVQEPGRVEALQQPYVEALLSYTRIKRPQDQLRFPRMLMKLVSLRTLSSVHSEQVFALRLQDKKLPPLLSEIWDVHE
# Summary of the method: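 Cells: HepG2, transiently transfected with GAL4-UAS reporter units plus LXRb-Gal4 fusion. Treatment: 24 h. Detection: reporter mRNA by RT-PCR, 6-FAM labelling, HpaI digestion, capillary electrophoresis.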
# [3] = molecular target: Nuclear receptor subfamily 4 group A member 2 (Homo sapiens) (UniProt P43354); assay: ATG_NURR1_TRANS: Attagene TRANS-FACTORIAL HepG2 Assay for human Nuclear Receptor Related Protein 1 (NURR1) (AID 2282985; active = hit-call score of the fitted dose curve at least 0.9, where 1 is the maximum); settings: HepG2 Attagene TRANS reporter, mRNA readout
# Sequence of Nuclear receptor subfamily 4 group A member 2 (Homo sapiens) (P43354 whole entry, looked up): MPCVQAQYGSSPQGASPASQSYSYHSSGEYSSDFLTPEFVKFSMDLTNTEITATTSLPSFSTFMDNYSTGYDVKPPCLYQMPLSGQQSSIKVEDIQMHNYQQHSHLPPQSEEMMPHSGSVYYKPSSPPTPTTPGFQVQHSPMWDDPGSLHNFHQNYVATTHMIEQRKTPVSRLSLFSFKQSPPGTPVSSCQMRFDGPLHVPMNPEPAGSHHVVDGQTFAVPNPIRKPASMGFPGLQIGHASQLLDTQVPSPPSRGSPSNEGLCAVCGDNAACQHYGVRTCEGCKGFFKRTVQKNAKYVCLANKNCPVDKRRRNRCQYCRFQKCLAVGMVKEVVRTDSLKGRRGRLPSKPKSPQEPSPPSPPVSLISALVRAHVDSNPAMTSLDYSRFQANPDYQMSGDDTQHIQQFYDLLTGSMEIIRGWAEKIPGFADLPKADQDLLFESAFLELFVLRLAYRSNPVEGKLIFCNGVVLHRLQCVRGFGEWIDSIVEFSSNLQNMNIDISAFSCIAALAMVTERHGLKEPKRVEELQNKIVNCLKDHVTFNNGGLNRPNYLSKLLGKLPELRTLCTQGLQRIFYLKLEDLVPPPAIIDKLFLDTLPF
# Summary of the method: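 Cells: HepG2, transiently transfected. Exposure: 24 h. Detection: fluorescence of labelled RT-PCR products separated by capillary electrophoresis; upward fit versus DMSO.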
# [4] = molecular target: Transcriptional activator Myb (Homo sapiens) (UniProt P10242); assay: ATG_Myb_CIS: Attagene CIS-FACTORIAL HepG2 Assay for human Myeloblastosis (Myb) Proto-Oncogene Transcription Factor (AID 2282986); settings: HepG2 Attagene CIS-FACTORIAL Myb reporter transcription; actives raise or lower the signal
# Sequence of Transcriptional activator Myb (Homo sapiens) (P10242 whole entry, looked up): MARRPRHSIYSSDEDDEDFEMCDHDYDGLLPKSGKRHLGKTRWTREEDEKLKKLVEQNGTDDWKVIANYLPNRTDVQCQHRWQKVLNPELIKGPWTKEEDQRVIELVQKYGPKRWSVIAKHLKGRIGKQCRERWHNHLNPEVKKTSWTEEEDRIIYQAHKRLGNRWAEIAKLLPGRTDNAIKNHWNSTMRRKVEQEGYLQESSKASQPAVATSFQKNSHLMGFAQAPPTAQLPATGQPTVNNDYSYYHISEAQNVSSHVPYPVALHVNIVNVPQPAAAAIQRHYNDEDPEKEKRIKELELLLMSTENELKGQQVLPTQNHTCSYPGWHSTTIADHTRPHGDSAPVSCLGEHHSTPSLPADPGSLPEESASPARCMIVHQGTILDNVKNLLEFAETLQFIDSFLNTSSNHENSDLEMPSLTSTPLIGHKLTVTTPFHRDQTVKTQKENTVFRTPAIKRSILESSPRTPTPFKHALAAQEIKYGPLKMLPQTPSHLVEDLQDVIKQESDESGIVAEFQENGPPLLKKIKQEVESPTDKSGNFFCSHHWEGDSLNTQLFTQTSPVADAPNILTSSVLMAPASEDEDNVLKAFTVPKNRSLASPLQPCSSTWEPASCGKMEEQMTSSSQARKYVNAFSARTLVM
# Summary of the method: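 Reporter mRNA is quantified by RT-PCR and capillary electrophoresis 24 h after dosing HepG2 cells transfected with cis-regulated reporter units, which track endogenous transcription factor activity. Gain and loss of signal are fitted versus DMSO baseline.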
# [5] = molecular target: Nuclear respiratory factor 1 (Homo sapiens) (UniProt Q16656); assay: ATG_NRF1_CIS: Attagene CIS-FACTORIAL HepG2 Assay for human Nuclear Respiratory Factor 1 (NRF1) Orphan Gene (AID 2282987); settings: HepG2 NRF1 cis-element reporter, Attagene multiplex; actives raise or lower the signal
# Sequence of Nuclear respiratory factor 1 (Homo sapiens) (Q16656 whole entry, looked up): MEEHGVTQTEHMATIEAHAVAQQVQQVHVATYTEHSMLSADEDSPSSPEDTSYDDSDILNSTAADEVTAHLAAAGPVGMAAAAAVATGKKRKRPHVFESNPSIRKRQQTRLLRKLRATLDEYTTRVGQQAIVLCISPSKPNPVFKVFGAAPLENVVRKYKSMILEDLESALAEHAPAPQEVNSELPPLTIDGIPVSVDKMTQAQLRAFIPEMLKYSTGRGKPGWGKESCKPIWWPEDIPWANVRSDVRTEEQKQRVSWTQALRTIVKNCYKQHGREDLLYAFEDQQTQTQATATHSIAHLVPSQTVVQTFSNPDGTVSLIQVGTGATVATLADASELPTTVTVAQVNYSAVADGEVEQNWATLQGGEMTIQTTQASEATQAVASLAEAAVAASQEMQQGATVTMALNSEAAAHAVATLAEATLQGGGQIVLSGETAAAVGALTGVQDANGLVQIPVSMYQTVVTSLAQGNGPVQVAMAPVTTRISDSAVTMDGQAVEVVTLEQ
# Summary of the method: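 Endogenous NRF1-driven reporter transcription in transfected HepG2 cells after 24 h treatment. Readout: RT-PCR products, 6-FAM labelled and resolved by capillary electrophoresis; changes fitted both directions relative to DMSO.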
# [6] = ATG_NFI_CIS: Attagene CIS-FACTORIAL HepG2 Assay for human Nuclear Factor I (NFI) (AID 2282989); settings: HepG2 cis-regulatory reporter, NFI response element transcription; actives raise or lower the signal
# Summary of the method: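 HepG2, transient MRTU, 24 h exposure; RNA→cDNA→PCR→FAM label→HpaI→CE fluorescence. Bidirectional fit, DMSO = baseline.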
# [7] = molecular target: Myc proto-oncogene protein (Homo sapiens) (UniProt P01106); assay: ATG_Myc_CIS: Attagene CIS-FACTORIAL HepG2 Assay for human Myelocytomatosis (Myc) Proto-Oncogene Transcription Factor (AID 2282990); settings: HepG2, Attagene cis-reporter transcription factor activity; actives raise or lower the signal
# Sequence of Myc proto-oncogene protein (Homo sapiens) (P01106 whole entry, looked up): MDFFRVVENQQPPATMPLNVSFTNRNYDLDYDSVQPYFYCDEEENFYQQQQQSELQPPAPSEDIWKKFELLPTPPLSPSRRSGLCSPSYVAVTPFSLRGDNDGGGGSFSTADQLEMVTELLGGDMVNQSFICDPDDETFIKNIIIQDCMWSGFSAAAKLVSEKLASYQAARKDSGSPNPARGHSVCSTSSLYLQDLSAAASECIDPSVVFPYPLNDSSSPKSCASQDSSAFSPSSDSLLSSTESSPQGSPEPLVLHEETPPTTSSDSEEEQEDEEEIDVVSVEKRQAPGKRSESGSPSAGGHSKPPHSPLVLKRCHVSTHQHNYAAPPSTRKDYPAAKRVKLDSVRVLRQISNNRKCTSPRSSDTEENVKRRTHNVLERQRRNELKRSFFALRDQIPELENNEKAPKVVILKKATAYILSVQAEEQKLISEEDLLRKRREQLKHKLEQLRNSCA
# Summary of the method: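 HepG2, transient MRTU transfection (cis promoters, endogenous TFs); 24 h dosing; TriZol RNA → oligo(dT) RT → PCR → 6-FAM primer extension → HpaI cut → CE. Bidirectional fit vs DMSO.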
# [8] = ATG_NF_kB_CIS: Attagene CIS-FACTORIAL HepG2 Assay for human Nuclear Factor Kappa B (NF-kB) (AID 2282991); settings: HepG2 Attagene cis-factorial NF-kB reporter mRNA; actives raise or lower the signal
# Summary of the method: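 Readout is reporter transcript level, gain or loss versus DMSO, measured 24 h post-dose via RT-PCR, fluorescent labelling and capillary electrophoresis. Human HepG2 liver cells carried transiently transfected CIS reporter constructs reflecting endogenous factors.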
# [9] = ATG_NRF2_ARE_CIS: Attagene CIS-FACTORIAL HepG2 Assay for human Nuclear Factor Erythroid 2 Related Factor 2 (NFR2) response to Antioxidant Response Elements (ARE) (AID 2282992); settings: HepG2 Attagene ARE/NRF2 reporter, transcription factor activity; actives raise or lower the signal;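 for AC50: reporter mRNA level measured by RT-PCR and capillary electrophoresis fluorescence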
# Summary of the method: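 Transient MRTU transfection of HepG2; 24 h compound exposure; TriZol RNA, RT with oligo(dT), PCR, 6-FAM primer extension, HpaI cut, CE. Bidirectional fit vs DMSO.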
# [10] = ATG_Oct_MLP_CIS: Attagene CIS-FACTORIAL HepG2 Assay for human Octamer-Binding Transcription Factor (Oct) (AID 2282993); settings: HepG2 Attagene cis-factorial Oct reporter, mRNA; actives raise or lower the signal
# Summary of the method: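 Multiplexed cis-reporter assay in human liver HepG2 cells, 24 h incubation. Reporter RNA amplified and labelled, then resolved by capillary electrophoresis; DMSO serves as negative control and baseline.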
# [11] = molecular target: Cellular tumor antigen p53 (Homo sapiens) (UniProt P04637); assay: ATG_p53_CIS: Attagene CIS-FACTORIAL HepG2 Assay for human p53 Transcription Factor (AID 2282994); settings: HepG2 p53 cis-element reporter, Attagene mRNA; actives raise or lower the signal
# Sequence of Cellular tumor antigen p53 (Homo sapiens) (P04637 whole entry, looked up): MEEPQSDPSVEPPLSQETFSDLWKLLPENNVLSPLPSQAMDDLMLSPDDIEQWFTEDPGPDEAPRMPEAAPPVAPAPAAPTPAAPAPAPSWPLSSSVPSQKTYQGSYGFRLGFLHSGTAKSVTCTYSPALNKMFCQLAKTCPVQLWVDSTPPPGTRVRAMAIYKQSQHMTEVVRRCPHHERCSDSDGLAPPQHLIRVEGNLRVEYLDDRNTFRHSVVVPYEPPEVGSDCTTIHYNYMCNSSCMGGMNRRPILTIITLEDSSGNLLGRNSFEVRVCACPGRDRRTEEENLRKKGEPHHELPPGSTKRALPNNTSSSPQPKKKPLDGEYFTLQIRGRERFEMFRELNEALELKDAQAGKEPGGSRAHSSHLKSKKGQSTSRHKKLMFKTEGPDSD
# Summary of the method: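 HepG2, transient MRTU transfection (cis promoter elements, endogenous TFs); 24 h dosing; RNA isolation, RT-PCR, 6-FAM primer extension, HpaI digest, CE fluorescence; bidirectional fit vs DMSO.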
# [12] = BSK_3C_TissueFactor: BioMAP Diversity Plus: 3C Assay for Tissue Factor Biomarker Activity (AID 2282997); settings: BioMAP 3C HUVEC, tissue factor biomarker readout; actives raise or lower the signal
# Summary of the method: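 ELISA read-out of Tissue Factor levels on human umbilical vein endothelium collected 24 h after chemical dosing. Gain or loss of signal was fitted relative to DMSO.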
# [13] = BSK_3C_uPAR: BioMAP Diversity Plus: 3C Assay for Urokinase-type plasminogen activator receptor (uPAR) Biomarker Activity (AID 2282998); settings: BioMAP 3C HUVEC, uPAR biomarker ELISA; actives raise or lower the signal
# Summary of the method: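 Dose primary human umbilical vein endothelial cells, incubate 24 h, measure cell-surface uPAR by ELISA, then fit the signal in both directions against the DMSO negative control.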
# [14] = BSK_3C_VCAM1: BioMAP Diversity Plus: 3C Assay for Vascular cell adhesion molecule 1 (VCAM1) Biomarker Activity (AID 2282999); settings: BioMAP 3C HUVEC, VCAM1 ELISA, cytokine-stimulated; actives raise or lower the signal
# Summary of the method: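 Endothelial cells from human umbilical vein are treated with test chemical. At 24 h, VCAM-1 is measured by ELISA, and responses in either direction are fitted relative to DMSO.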
# [15] = BSK_4H_Eotaxin3: BioMAP Diversity Plus: 4H Assay for Eotaxin 3 Biomarker Activity (AID 2283000); settings: primary human endothelial cells (HUVEC); actives raise or lower the signal;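 for outcome: CCL26 protein level quantified by ELISA in parallel with SRB cytotoxicity check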
# Summary of the method: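 Chemicals were added to human umbilical vein endothelium cultures, and Eotaxin-3 was quantified by ELISA at 24 h. Values were derived by bidirectional fitting with DMSO serving as negative control and activity baseline.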
# [16] = molecular target: human Peroxisome Proliferator-activated Receptor alpha (PPARa), PPARA (gene 5465) (UniProt Q07869); assay: ATG_PPARa_TRANS: Attagene TRANS-FACTORIAL HepG2 Assay for human Peroxisome Proliferator-activated Receptor alpha (PPARa) (AID 2283001; active = hit-call score of the fitted dose curve at least 0.9, where 1 is the maximum)
# Sequence of human Peroxisome Proliferator-activated Receptor alpha (PPARa), PPARA (gene 5465) (Q07869 whole entry, looked up, the tested form may be a part): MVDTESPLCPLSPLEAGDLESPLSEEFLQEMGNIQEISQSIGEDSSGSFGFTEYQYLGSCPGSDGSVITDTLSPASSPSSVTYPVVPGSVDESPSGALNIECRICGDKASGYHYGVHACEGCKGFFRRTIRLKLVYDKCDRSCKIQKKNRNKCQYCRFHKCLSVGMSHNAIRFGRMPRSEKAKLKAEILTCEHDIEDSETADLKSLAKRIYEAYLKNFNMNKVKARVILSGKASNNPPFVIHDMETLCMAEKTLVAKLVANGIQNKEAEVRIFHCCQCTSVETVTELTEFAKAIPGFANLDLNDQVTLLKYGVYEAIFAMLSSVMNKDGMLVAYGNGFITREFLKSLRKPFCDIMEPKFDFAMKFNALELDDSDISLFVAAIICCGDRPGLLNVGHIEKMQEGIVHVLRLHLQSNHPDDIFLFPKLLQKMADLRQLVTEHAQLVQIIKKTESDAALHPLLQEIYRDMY
# Summary of the method: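 Reporter transcripts from GAL4-UAS units in transfected HepG2 were quantified 24 h after dosing. Detection used reverse transcription, PCR, fluorescent primer extension and capillary electrophoresis, with DMSO as baseline.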
# [17] = molecular target: Hepatocyte nuclear factor 4-alpha (Homo sapiens) (UniProt P41235); assay: ATG_HNF4a_TRANS: Attagene TRANS-FACTORIAL HepG2 Assay for human Hepatocyte Nuclear Factor 4 alpha (HNF4a) (AID 2282982; active = hit-call score of the fitted dose curve at least 0.9, where 1 is the maximum); settings: HepG2 HNF4a transactivation reporter, mRNA readout
# Sequence of Hepatocyte nuclear factor 4-alpha (Homo sapiens) (P41235 whole entry, looked up): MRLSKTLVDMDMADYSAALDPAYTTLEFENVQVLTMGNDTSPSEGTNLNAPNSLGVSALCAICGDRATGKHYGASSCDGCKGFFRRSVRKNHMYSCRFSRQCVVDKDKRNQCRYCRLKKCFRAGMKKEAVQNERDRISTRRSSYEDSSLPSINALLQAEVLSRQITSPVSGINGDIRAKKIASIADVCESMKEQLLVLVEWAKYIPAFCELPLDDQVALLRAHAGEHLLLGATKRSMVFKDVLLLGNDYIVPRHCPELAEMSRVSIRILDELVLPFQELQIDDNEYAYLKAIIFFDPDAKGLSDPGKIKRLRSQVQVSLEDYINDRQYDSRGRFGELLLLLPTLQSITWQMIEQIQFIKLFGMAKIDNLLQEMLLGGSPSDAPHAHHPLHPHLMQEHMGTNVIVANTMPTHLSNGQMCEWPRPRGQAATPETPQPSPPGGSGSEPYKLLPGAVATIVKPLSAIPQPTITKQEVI
# Summary of the method: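 Transfected HepG2 reporter cells are dosed for 24 h; reporter RNA is reverse-transcribed, amplified, fluorescently labelled and HpaI-digested before CE sizing. Positive-direction fit against DMSO.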
# [18] = ATG_M_06_TRANS: Attagene TRANS-FACTORIAL HepG2 Assay for M06 Transcription Factor (Internal Marker) (AID 2282983; active = hit-call score of the fitted dose curve at least 0.9, where 1 is the maximum); settings: HepG2 Attagene TRANS M06 internal marker reporter
# Summary of the method: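 Transfect HepG2 with MRTUs → dose compounds 24 h → isolate RNA, oligo(dT) RT → PCR with reporter primers → 6-FAM primer extension → HpaI digest → CE fragment analysis. Positive direction vs DMSO.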
# [19] = ATG_M_32_TRANS: Attagene TRANS-FACTORIAL HepG2 Assay for M32 Transcription Factor (Internal Marker) (AID 2282984; active = hit-call score of the fitted dose curve at least 0.9, where 1 is the maximum;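 note: transcript level of a background control reporter unit measured by RT-PCR and capillary electrophoresis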); settings: HepG2 Attagene TRANS M32 internal marker reporter
# Summary of the method: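 Using transiently transfected HepG2 cells exposed to test chemicals for 24 h, reporter transcripts are converted to labelled cDNA fragments and quantified by capillary electrophoresis. DMSO defines the activity baseline.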
structure (smiles),measurement,setting,value
CN(C)C(=S)SSC(=S)N(C)C,outcome,[1],inactive
same,outcome,[2],inactive
same,outcome,[3],inactive
same,outcome,[4],inactive
same,outcome,[5],inactive
same,outcome,[6],inactive
same,outcome,[7],inactive
same,outcome,[8],inactive
same,outcome,[9],inactive
same,outcome,[10],inactive
same,outcome,[11],inactive
same,AC50,[12],31.4 µM (active)
same,AC50,[13],29.4 µM (active)
same,AC50,[14],16.9 µM (active)
same,AC50,[15],33.1 µM (active)
same,outcome,[16],inactive
Cc1cc(Cl)ccc1OCC(=O)O,outcome,[1],inactive
same,outcome,[2],inactive
same,outcome,[17],inactive
same,outcome,[18],inactive
same,outcome,[19],inactive
same,outcome,[3],inactive
same,outcome,[4],inactive
same,outcome,[5],inactive
same,outcome,[6],inactive
same,outcome,[7],inactive
same,outcome,[9],inactive
same,outcome,[10],inactive
same,outcome,[11],inactive
same,outcome,[12],inactive
same,outcome,[13],inactive
same,outcome,[14],inactive
same,outcome,[15],inactive
same,outcome,[16],inactive
CCNc1nc(Cl)nc(NC(C)C)n1,outcome,[1],inactive
same,outcome,[2],inactive
same,outcome,[17],inactive
same,outcome,[18],inactive
same,outcome,[19],inactive
same,outcome,[4],inactive
same,outcome,[5],inactive
same,outcome,[6],inactive
same,outcome,[7],inactive
same,outcome,[8],inactive
same,outcome,[9],inactive
same,outcome,[10],inactive
same,outcome,[11],inactive
same,outcome,[13],inactive
same,outcome,[14],inactive
same,outcome,[15],inactive
same,outcome,[16],inactive
Cc1ccc(-c2c(Cl)nc(C#N)n2S(=O)(=O)N(C)C)cc1,outcome,[1],inactive
same,outcome,[2],inactive
same,outcome,[18],inactive
same,outcome,[4],inactive
same,outcome,[5],inactive
same,outcome,[6],inactive
same,outcome,[7],inactive
same,outcome,[8],inactive
same,AC50,[9],6.65 µM (active)
same,AC50,[10],11.9 µM (active)
same,outcome,[11],inactive
same,AC50,[13],23.9 µM (active)
same,AC50,[14],34.3 µM (active)
same,AC50,[15],15.8 µM (active)
same,outcome,[16],inactive
O=C(O)c1nc(Cl)ccc1Cl,outcome,[1],inactive
same,outcome,[2],inactive
same,outcome,[18],inactive
same,outcome,[19],inactive
same,outcome,[3],inactive
same,outcome,[4],inactive
same,outcome,[5],inactive
same,outcome,[6],inactive
same,outcome,[7],inactive
same,outcome,[9],inactive
same,outcome,[10],inactive
same,outcome,[11],inactive
same,outcome,[13],inactive
same,outcome,[14],inactive
same,outcome,[15],inactive
same,outcome,[16],inactive
O=C(O)COc1nc(Cl)c(Cl)cc1Cl,outcome,[17],inactive
same,outcome,[18],inactive
same,outcome,[3],inactive
same,outcome,[4],inactive
same,outcome,[5],inactive
same,outcome,[6],inactive
same,outcome,[7],inactive
same,outcome,[8],inactive
same,AC50,[9],19.1 µM (active)
same,outcome,[10],inactive
same,outcome,[11],inactive
same,outcome,[13],inactive
same,outcome,[14],inactive
same,outcome,[15],inactive
